Hit rate of the full screen: of about 360,000 compounds, about 10,000 (2.8%) were called active. Not shown: some 4% with an inconclusive outcome. The call rests on the fitted dose curve; in most records, active means well fitted inhibition curve with a large enough effect; inconclusive means small, poorly fitted or top-dose-only effect; inactive means flat fitted curve, though single readings scatter. What follows is part of a selection rich in actives, with near analogues and random picks from the rest.
On the % scale 0 is the no-effect control and ±100 the full control effect; potency means the concentration at half of the fitted maximal effect.

The target of the assay is Serine/threonine-protein kinase PLK1 (Homo sapiens) (UniProt P53350). Description: qHTS for Inhibitors of PLK1-PDB (polo-like kinase 1 - polo-box domain): Primary Screen. Further: nearly all actives have a fitted effect of over 65% in size. On max response, negative = inhibition: series mostly up to about 57 µM. Conditions: Plk1 PBD binding of FITC phosphopeptide, fluorescence polarization. (qHTS replaces the single test concentration by a dilution series.)
Chain of Serine/threonine-protein kinase PLK1 (Homo sapiens) (P53350 whole entry, looked up, the tested form may be a part): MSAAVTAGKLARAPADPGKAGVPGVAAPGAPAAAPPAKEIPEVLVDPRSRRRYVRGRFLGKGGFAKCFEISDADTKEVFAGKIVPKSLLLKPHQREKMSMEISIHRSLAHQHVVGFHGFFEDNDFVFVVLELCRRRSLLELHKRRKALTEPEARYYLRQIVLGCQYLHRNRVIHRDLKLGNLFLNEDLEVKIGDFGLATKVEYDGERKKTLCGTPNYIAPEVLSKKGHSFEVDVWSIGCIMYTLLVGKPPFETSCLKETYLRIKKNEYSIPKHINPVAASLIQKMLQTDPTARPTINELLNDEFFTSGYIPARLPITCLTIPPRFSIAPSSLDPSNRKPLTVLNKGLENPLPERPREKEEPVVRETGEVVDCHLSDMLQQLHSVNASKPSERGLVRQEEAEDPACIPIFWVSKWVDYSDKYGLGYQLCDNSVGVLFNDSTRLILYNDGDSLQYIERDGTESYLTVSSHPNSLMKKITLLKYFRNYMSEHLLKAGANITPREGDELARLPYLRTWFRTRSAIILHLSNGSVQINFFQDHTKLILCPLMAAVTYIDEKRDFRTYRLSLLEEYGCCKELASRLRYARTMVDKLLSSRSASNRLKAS
For the compound `CC1(C(=O)NS(=O)(=O)c2ccc(Cl)cc2)CCN1C(=O)CC1CCCC1` (stereo not given), the max response, negative = inhibition was -6.5% (inactive). As to `Cc1ccc(S(=O)(=O)NN=C2CC(C)(C)CC(=O)C2(C)C)cc1`, the max response, negative = inhibition was -5.23% (inactive). As for `CCOC(=O)[C@]12CCCC=C1N(CCC1=CCCCC1)C(=O)[C@H](CC(=O)NCCCOC)C2`, the max response, negative = inhibition is 2.46% (inactive). As to `COc1ccc(C(C)(C)C)cc1NC(=O)CN(C)C1=NS(=O)(=O)c2ccccc21`, the max response, negative = inhibition is -6.05% (inactive). `CCn1c(SCC(=O)c2ccc(Cl)s2)nnc1-c1cccs1`: the max response, negative = inhibition is -17.2% (inactive). For the compound `O=C(CSc1cccc2cccnc12)N/N=C/c1cccnc1`, the Potency is 7.52 µM (active). For the compound `CCCc1cc(=O)oc2c(C)c(OCC(=O)NCc3ccccn3)ccc12`, the max response, negative = inhibition was 0.145% (inactive).

With `COC(=O)C1(C(=O)OC)C/C=C\CN(S(=O)(=O)c2ccccc2[N+](=O)[O-])CCC1`, the max response, negative = inhibition is 3.46% (inactive). With `O=C(Nc1ccc(N2CCOCC2)cc1)c1cccc2c(-c3ccc(F)c(F)c3)coc12`, the max response, negative = inhibition is -15% (inactive). The same measure, in the same setting: in the case of `C[C@H]1CN(c2ccc(Br)cc2)C(=O)[C@@H]1CC(=O)Nc1ccc(Br)cc1` it was 1% (inactive); in that of `CCc1nc2ccc(C(=O)NC3CCN(Cc4ccccc4)CC3)cn2c1N(C)CCN1CCOCC1`, -5.14% (inactive); in that of `CCC(=O)N1Cc2cc(C(=O)NCc3cccc(F)c3)nc(-c3cccc(C4=CCCC4)c3)c2[C@H]1CCO`, -10.3% (inactive).

As for `O=C(COc1ccc(Cl)cc1)N1CCN(c2cccc(C(F)(F)F)c2)CC1`, the Potency was 18.9 µM (active). As to `Cc1nc2ccccc2nc1CC(O)(c1ccccc1)c1ccccc1`, the max response, negative = inhibition was -15.9% (inactive). `COC(=O)C(NS(=O)(=O)c1ccc(F)cc1)c1ccccc1` (stereo not given): the max response, negative = inhibition is -18.8% (inactive).

Turning to `OC[C@@H]1CN(Cc2ccc(-c3ccccc3)cc2)C[C@H](n2cnc3c(NC4CCCC4)ncnc32)O1`, the max response, negative = inhibition was 4% (inactive). Regarding `CC1=C(C(=O)N2CCOCC2)CC(CC(=O)NCc2ccco2)C(=O)N1Cc1ccc(F)cc1` (stereo not given), the max response, negative = inhibition was -9% (inactive). For the compound `CCCNC(=O)C1(C)CCN(Cc2ccc(Cl)c(Cl)c2)C1` (stereo not given), the max response, negative = inhibition is -1.65% (inactive). Turning to `COc1ccc(C=C2CCC3C(CCCC34OCCO4)C2=O)cc1` (stereo not given), the max response, negative = inhibition is -14.1% (inactive). For the compound `Cc1ccc(C(=O)NC(=S)Nc2ccc(N3CCOCC3)cc2)cc1`, the max response, negative = inhibition is -12.8% (inactive). Take `FC(F)(F)c1ccccc1Cc1c(-c2ccccc2)nc2c3ccccc3ccn12`: the max response, negative = inhibition is 5.06% (inactive). `CCN(CC)c1ncnc2c1ncn2[C@H]1CN(Cc2cccs2)C[C@@H](CO)O1`: the max response, negative = inhibition is 2.82% (inactive). Take `O=S(=O)(c1cccc(C(F)(F)F)c1)N1c2ccccc2-n2cccc2C1c1cccnc1` (stereo not given): the max response, negative = inhibition is 4.88% (inactive). For `Cc1cccc(NC(=S)N2CCC(C(=O)c3ccc(F)cc3)CC2)c1`, the Potency is 2.99 µM (active).

Turning to `C/C(COc1ccccc1)=N\NC(=O)c1nnn(-c2nonc2N)c1-c1ccc(C)cc1`, the max response, negative = inhibition is -7.46% (inactive). For `C[C@H](CO)N1C[C@H](C)[C@H](CN(C)C(=O)Nc2ccc3c(c2)OCO3)Oc2ncc(Br)cc2C1=O`, the max response, negative = inhibition is -14.4% (inactive). As to `COc1ccccc1C1C(C#N)=C(N)Oc2c1c(-c1ccccc1)nn2-c1ccccc1` (stereo not given), the max response, negative = inhibition is -0.276% (inactive). On the same count and under the same terms, in the case of `O=[N+]([O-])c1cccc(C=NN=Cc2ccccc2O)c1` it was -3.02% (inactive). On to `Cc1csc(SCC(=O)Nc2ccc(C)c(S(=O)(=O)N(C)C)c2)n1`, for which the max response, negative = inhibition was -2.14% (inactive). In the case of `CC(C(=O)O)N1C(=O)c2cccc3cccc1c23` (stereo not given), the max response, negative = inhibition is -10.8% (inactive). In the case of `O=C(c1cc(C2CCCCN2S(=O)(=O)c2ccccc2)on1)N1CCOCC1` (stereo not given), the max response, negative = inhibition is 3.83% (inactive). `CCCCCC(=O)N1C[C@H](O)[C@@H](n2cc(COC(=O)c3ccccc3)nn2)C[C@@H]1c1ccc(C)cc1`: the max response, negative = inhibition was -4.42% (inactive).

`COc1cccc(N2CCN(c3ccc4nnc(CCC(=O)N5CCN(C)CC5)n4n3)CC2)c1`: the max response, negative = inhibition is -2.01% (inactive). In the case of `CCOC(=O)C1CCCN(C(=O)c2ccc(N(C)C)cc2)CC1` (stereo not given), the max response, negative = inhibition was -4.5% (inactive). `Cc1ccccc1C(=O)Nc1ccccc1Sc1ccccc1`: the max response, negative = inhibition is 2.65% (inactive).

On to `C=CCn1c(=O)c(C(=O)Nc2ncccc2O)c(O)c2ccccc21`, for which the max response, negative = inhibition is -22.1% (inactive). On to `Cc1cccc(NC(=S)N2CCC(c3nc4ccccc4s3)CC2)c1`, for which the max response, negative = inhibition was -1.09% (inactive). For the compound `O=C(NCc1cccc(C(F)(F)F)c1)c1ccc2sc(COCCO)nc2c1`, the max response, negative = inhibition is -3.85% (inactive).

Turning to `CCCC(NS(=O)(=O)c1ccc(OC)cc1)C(=O)O` (stereo not given), the max response, negative = inhibition is -2.19% (inactive). For `COc1cc(OC)c(C(=S)N2CCCC2)cc1OC`, the Potency was 11.9 µM (active). With `Cc1cc([N+](=O)[O-])c(N2CCC[C@@H]2C(=O)O)c([N+](=O)[O-])c1`, the max response, negative = inhibition was -4.11% (inactive). With `Fc1ccc(COc2cccc(-c3n[nH]c(=S)o3)c2)cc1`, the Potency was 6.7 µM (active).

Turning to `CN(C)S(=O)(=O)c1cccc(-c2nn(-c3ccccc3)cc2/C=C2\SC(=S)N(CC(=O)O)C2=O)c1`, the Potency is 26.7 µM (active). With `COc1cccc(CNc2nc(NCc3cccs3)nc3ccsc23)c1`, the max response, negative = inhibition was -6.78% (inactive). As to `Cc1ccc2nc(-c3ccccc3)c(CC3CCCCC3)n2c1`, the max response, negative = inhibition was -7.91% (inactive).

As for `Cc1cccc(-n2c(N)c(C(=O)N3CCN(C)CC3)sc2=S)c1`, the Potency is 1.89 µM (active). The same measure, in the same setting: in the case of `COc1ccc(-c2[nH]ncc2/C=N/NC(=O)c2cc(Br)ccc2O)c(OC)c1` it was 26.7 µM (active).

Consider `Cc1cccc(OCC(=O)Nc2ccc(NC(=O)c3ccco3)c(C)c2)c1`, for which the max response, negative = inhibition was -7.98% (inactive).

For `Cc1ccc(C)c(NC(=S)NNC(=S)Nc2ccc(C(C)C)cc2)c1`, the Potency was 18.9 µM (active). Turning to `CCCOc1ccc(F)cc1-c1cc(C(=O)Nc2ccc(F)c(Cl)c2)[nH]n1`, the max response, negative = inhibition is 0.655% (inactive). As for `S=c1[nH]nc(-c2cccs2)n1/N=C/c1cn(-c2ccccc2)nc1-c1ccc(Cl)cc1`, the max response, negative = inhibition is -14.4% (inactive). As to `COc1cc(C(=O)OCCCN2CCOCC2)cc(OC)c1OC`, the max response, negative = inhibition was 0.976% (inactive). As to `Cc1cc(=O)[nH]c2nnnn12`, the Potency is 23.8 µM (active).

As to `CC1(C(=O)NS(=O)(=O)C2CC2)CCCN(C(=O)CSc2ccccc2)C1` (stereo not given), the max response, negative = inhibition is -7.19% (inactive). In the case of `COc1ccc(NS(=O)(=O)c2ccc(Oc3c(C#N)cccc3C#N)cc2)cc1`, the max response, negative = inhibition is -0.548% (inactive).

Source of the values: PubChem BioAssay AID720504 (National Center for Advancing Translational Sciences (NCATS), 2013).
